Measured values taken from PubChem BioAssay (EPA / NIEHS).
Where a structure was tested more than once in an assay, its records may differ in their call. The source made the active and inactive calls. Rule for the calls: active = hit-call score of the fitted dose curve at least 0.9, where 1 is the maximum; inactive = score below 0.9.

Assays:
[1] = ATG_CRE_CIS: Attagene CIS-FACTORIAL HepG2 Assay for human cAMP Responsive Element (CRE) binding protein 3 (AID 2282926); details: HepG2 CRE cis-reporter, Attagene multiplexed mRNA; actives raise or lower the signal
In short: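 Multiplexed transcription-unit reporters transfected into HepG2; 24 h dosing; RT-PCR/capillary electrophoresis fluorescence read-out; bidirectional fit vs DMSO.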

[2] = target: CCAAT/enhancer-binding protein beta (Homo sapiens) (UniProt P17676); assay: ATG_C_EBP_CIS: Attagene CIS-FACTORIAL HepG2 Assay for human CCAAT/Enhancer Binding Protein (C/EBP) beta (AID 2282927); details: HepG2 Attagene cis-factorial transcription factor reporter; actives raise or lower the signal
In short: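 Endogenous transcription factor activity in human liver HepG2 cells is inferred from induction of a CEBPB-linked reporter mRNA. Exposure lasts 24 h; activity is fitted in both directions relative to DMSO.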

[3] = ATG_CMV_CIS: Attagene CIS-FACTORIAL HepG2 Assay for human CMV (Internal Marker) (AID 2282928); details: HepG2 CMV promoter reporter, transcription factor profiling; actives raise or lower the signal;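 note: endpoint acts as a background internal control marker rather than a target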
In short: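 Endogenous transcription factor activity read in HepG2 via transfected cis-promoter reporter units. After 24 h dosing, reporter mRNA measured by RT-PCR/capillary electrophoresis; gain or loss of signal fit relative to DMSO.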

[4] = ATG_DR4_LXR_CIS: Attagene CIS-FACTORIAL HepG2 Assay for human Liver X Receptor (LXR), DR4 submotif (AID 2282929); details: HepG2 Attagene DR4 cis-reporter, mRNA transcription; AC50: actives raise or lower the signal unless noted; outcome: actives raise or lower the signal unless noted
In short: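 Endogenous factor activity at a DR4 cis-element is read as reporter mRNA in transiently transfected HepG2 cells. Exposure lasts 24 h; transcripts are amplified, fluorescently labelled and sized by capillary electrophoresis, with DMSO as baseline.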

[5] = target: Aryl hydrocarbon receptor (Homo sapiens) (UniProt P35869); assay: ATG_Ahr_CIS: Attagene CIS-FACTORIAL HepG2 Assay for human Aryl Hydrocarbon Receptor (Ahr) (AID 2282930); details: HepG2 AhR cis-factorial reporter transcription; actives raise or lower the signal
In short: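 Transient MRTU transfection of HepG2 → 24 h compound exposure → total RNA, oligo(dT) RT → PCR, 6-FAM extension, HpaI cut → CE fluorescence. DMSO = baseline; bidirectional curve fit.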

[6] = ATG_AP_1_CIS: Attagene CIS-FACTORIAL HepG2 Assay for human Activator Protein 1 (AP-1) (AID 2282931); details: HepG2 Attagene cis-factorial AP-1 reporter mRNA; actives raise or lower the signal
In short: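 Fluorescence of labelled PCR fragments separated by capillary electrophoresis gives reporter mRNA levels. HepG2 with transfected cis-regulated reporter units, 24 h exposure; DMSO serves as baseline for bidirectional curve fits.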

[7] = ATG_AP_2_CIS: Attagene CIS-FACTORIAL HepG2 Assay for human Activator Protein 2 (AP-2) (AID 2282932); details: HepG2 AP-2 cis-reporter, Attagene transcription factor profiling; AC50: actives raise or lower the signal unless noted; outcome: actives raise or lower the signal unless noted
In short: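 Step one: transient transfection of HepG2 with reporter transcription units. Step two: 24 h chemical exposure. Step three: RNA extraction, RT-PCR, labelled fragment analysis by capillary electrophoresis; DMSO serves as baseline.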

[8] = ATG_BRE_CIS: Attagene CIS-FACTORIAL HepG2 Assay for human Bone Morphogenetic Protein (BMP) Response Element (BRE) (AID 2282933); details: HepG2 BMP response element reporter, Attagene transcription factor profiling; actives raise or lower the signal
In short: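 Fluorescence-labelled reporter cDNA fragments, separated by capillary electrophoresis, gave the signal for this component of a 52-readout multiplex. HepG2 cells were transfected, exposed to chemicals for 24 h, and compared with DMSO using bidirectional fitting.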

[9] = target: Retinoic acid receptor alpha (Homo sapiens) (UniProt P10276); assay: ATG_DR5_RAR_CIS: Attagene CIS-FACTORIAL HepG2 Assay for human Retinoic Acid Receptor Alpha (RARE), DR5 submotif (AID 2282934); details: HepG2 Attagene cis-factorial RARE DR5 reporter, mRNA; actives raise or lower the signal
In short: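 Transient MRTU transfection of HepG2; 24 h compound treatment; TriZol RNA, oligo(dT) RT, PCR, FAM labelling, capillary electrophoresis. Bidirectional fit vs DMSO. Endogenous TF activity at DR5 RARE.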

[10] = ATG_E_Box_CIS: Attagene CIS-FACTORIAL HepG2 Assay for human Enhancer Box (E-box) (AID 2282936); details: HepG2 E-box cis-reporter transcription, actives raise or lower the signal
In short: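 DMSO served as negative control and baseline for bidirectional fitting. Human hepatoma HepG2 cells, transiently transfected with cis-reporter constructs, were dosed 24 h; reporter mRNA read by RT-PCR and capillary electrophoresis.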

[11] = target: Transcription factor E2F1 (Homo sapiens) (UniProt Q01094); assay: ATG_E2F_CIS: Attagene CIS-FACTORIAL HepG2 Assay for human E2F Transcription Factor 1 (AID 2282935); details: HepG2 Attagene cis-reporter, E2F reporter RNA transcripts; actives raise or lower the signal
In short: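 Total RNA from 24 h-treated, reporter-transfected HepG2 cells undergoes DNase I treatment, oligo(dT) reverse transcription, PCR and 6-FAM primer extension before capillary electrophoresis.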

Measured: AC50

Chain of Transcription factor E2F1 (Homo sapiens) (Q01094 whole entry, looked up): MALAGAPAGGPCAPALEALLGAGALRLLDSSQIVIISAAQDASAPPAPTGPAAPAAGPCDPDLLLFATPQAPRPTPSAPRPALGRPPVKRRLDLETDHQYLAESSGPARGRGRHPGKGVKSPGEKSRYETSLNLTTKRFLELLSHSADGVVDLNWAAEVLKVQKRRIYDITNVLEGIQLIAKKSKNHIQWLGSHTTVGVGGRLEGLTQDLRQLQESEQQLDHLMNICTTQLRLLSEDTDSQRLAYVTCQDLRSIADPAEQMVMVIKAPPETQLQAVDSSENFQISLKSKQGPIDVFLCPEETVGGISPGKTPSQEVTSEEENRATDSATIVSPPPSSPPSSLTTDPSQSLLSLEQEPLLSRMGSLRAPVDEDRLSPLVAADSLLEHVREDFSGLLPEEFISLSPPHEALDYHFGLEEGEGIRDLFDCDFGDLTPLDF
Chain of Aryl hydrocarbon receptor (Homo sapiens) (P35869 whole entry, looked up): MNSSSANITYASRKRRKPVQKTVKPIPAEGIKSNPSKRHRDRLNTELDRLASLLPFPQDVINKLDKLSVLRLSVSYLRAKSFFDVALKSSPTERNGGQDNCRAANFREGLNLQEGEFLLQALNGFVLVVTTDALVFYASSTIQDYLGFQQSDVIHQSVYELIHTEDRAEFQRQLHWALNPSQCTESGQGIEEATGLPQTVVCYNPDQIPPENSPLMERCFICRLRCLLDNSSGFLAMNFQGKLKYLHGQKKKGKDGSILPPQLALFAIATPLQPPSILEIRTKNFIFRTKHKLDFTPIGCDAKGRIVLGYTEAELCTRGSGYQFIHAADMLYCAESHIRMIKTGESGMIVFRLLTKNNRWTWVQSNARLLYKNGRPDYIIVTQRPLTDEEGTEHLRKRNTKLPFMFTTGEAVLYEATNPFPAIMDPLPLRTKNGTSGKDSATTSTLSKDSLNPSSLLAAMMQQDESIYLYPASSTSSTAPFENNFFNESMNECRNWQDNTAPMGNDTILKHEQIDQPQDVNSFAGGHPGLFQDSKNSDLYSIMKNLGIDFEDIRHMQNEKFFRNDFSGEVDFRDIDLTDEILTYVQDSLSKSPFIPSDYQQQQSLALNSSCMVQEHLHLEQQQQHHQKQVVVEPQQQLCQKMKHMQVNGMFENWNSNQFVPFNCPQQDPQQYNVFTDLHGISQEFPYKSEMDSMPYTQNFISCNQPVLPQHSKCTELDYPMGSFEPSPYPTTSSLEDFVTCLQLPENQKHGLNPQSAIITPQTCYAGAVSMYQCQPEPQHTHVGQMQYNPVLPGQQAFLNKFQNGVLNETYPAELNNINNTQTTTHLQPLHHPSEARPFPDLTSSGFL
Chain of Retinoic acid receptor alpha (Homo sapiens) (P10276 whole entry, looked up): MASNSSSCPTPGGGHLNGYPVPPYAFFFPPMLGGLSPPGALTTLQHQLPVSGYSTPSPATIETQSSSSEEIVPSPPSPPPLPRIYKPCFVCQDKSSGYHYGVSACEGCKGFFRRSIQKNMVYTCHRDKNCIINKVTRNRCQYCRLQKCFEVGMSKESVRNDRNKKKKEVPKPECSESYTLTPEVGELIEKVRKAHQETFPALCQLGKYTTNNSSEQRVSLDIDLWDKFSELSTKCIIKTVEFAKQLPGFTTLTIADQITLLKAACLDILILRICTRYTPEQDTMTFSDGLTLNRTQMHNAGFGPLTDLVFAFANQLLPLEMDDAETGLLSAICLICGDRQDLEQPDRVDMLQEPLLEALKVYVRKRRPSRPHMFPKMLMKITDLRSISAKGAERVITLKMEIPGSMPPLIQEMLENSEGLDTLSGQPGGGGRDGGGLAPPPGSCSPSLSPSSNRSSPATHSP
Chain of CCAAT/enhancer-binding protein beta (Homo sapiens) (P17676 whole entry, looked up): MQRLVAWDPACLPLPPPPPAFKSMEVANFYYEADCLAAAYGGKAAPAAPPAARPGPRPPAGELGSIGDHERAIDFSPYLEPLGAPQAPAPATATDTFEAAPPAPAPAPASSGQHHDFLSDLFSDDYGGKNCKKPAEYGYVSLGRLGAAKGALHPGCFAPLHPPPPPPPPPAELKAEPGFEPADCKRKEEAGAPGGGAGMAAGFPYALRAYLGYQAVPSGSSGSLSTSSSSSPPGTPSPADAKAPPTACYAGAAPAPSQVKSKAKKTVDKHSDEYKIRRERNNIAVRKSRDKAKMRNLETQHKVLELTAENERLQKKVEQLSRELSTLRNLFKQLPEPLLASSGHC

C[C@]12CC[C@@H]3c4ccc(O)cc4CC[C@H]3[C@@H]1C[C@@H](O)[C@@H]2O
active: [3] 64.6 µM | [4] 26.3 µM | [7] 24.9 µM
inactive: [1] | [2] | [3] | [4] | [5] | [6] | [7] | [8] | [9] | [10]

O=P(O)(O)CCC(F)(F)C(F)(F)C(F)(F)C(F)(F)C(F)(F)C(F)(F)C(F)(F)C(F)(F)F
inactive: all assays above

CCC1CO1 (stereo unspecified)
inactive: all assays above

NC(C(F)(F)F)C(F)(F)F
inactive: all assays above

Oc1c(Cl)cc(Cl)cc1Sc1cc(Cl)cc(Cl)c1O
active: [8] 1.9 µM
inactive: all other assays above

CCOCCOCC
inactive: all assays above

O=C1OC(=O)c2cc(-c3ccc4c(c3)C(=O)OC4=O)ccc21
inactive: all assays above

OCC(F)(F)C(F)(F)C(F)(F)C(F)(F)C(F)(F)C(F)(F)C(F)(F)C(F)(F)C(F)(F)C(F)(F)C(F)(F)F
inactive: all assays above

Oc1cccc2c(O)cccc12
active: [3] 64.5 µM | [5] 0.578 µM | [10] 27.3 µM
inactive: all other assays above

CCO[Si](CCC1CCC2OC2C1)(OCC)OCC (stereo unspecified)
not listed: [10]
inactive: all other assays above
